A selection: hits, their analogues and other compounds. The true share with any hit is near 0.9%.
PPARg SRC3 recr – PPARgamma-driven SRC-3 recruitment agonism. P37231. biochemical PPARgamma/SRC-3 coactivator recruitment assay. activation, % at 8 µM. 200,000 compounds, 0.26% hits. AID 731; in the data active = activation above about 23%;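 also: 0% = DMSO and 100% = reference agonist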
Target sequence (P37231 whole entry, looked up): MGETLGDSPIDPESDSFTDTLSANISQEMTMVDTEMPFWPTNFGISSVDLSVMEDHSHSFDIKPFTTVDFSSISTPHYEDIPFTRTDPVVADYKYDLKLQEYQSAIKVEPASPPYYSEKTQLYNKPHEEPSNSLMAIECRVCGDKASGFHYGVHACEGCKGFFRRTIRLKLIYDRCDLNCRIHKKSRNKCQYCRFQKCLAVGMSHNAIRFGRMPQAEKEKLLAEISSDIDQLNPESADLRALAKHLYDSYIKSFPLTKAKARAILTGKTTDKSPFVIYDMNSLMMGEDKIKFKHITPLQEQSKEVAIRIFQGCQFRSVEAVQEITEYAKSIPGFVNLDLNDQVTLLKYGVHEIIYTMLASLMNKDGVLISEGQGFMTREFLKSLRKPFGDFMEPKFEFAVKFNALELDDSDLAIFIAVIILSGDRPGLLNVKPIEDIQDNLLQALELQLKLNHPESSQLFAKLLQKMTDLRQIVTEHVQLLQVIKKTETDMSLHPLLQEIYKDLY
SRC1 TRFRET art – TR-FRET artefact, counter-screen to PPARgamma/SRC-1 agonist assay; TR-FRET detection artefact counter-screen, emission ratio; hits give high values; TR-FRET ratio at 8 µM; 99,000 compounds, 0.34% hits; AID 1051; in the data active = TR-FRET ratio above about 2300
PPARg SRC-2 ag – agonists of SRC-2 recruitment by human PPARgamma; activation, % at 8 µM; PPARgamma LBD-SRC-2 recruitment, biochemical; 200,000 compounds, 0.34% hits; P37231; in the data active = activation above about 22%;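 also: 0% = vehicle and 100% = reference agonist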
SRC3 TRFRET art – counter-screen for PPARgamma SRC-3 recruitment agonists: TR-FRET artefact; PPARgamma/SRC-3 format; hits give high values; TR-FRET ratio at 8 µM; 99,000 compounds, 0.39% hits; AID 1048
TR-FRET SRC-2 ct – flags TR-FRET format artefacts in PPARgamma SRC-2 recruitment agonist screen; TR-FRET ratio at 8 µM; TR-FRET artefact counter-screen; hits give high values; 200,000 compounds, 0.4% hits
PPARg SRC1 recr – agonists of human PPARgamma SRC-1 coactivator recruitment; PPARgamma-SRC-1 coactivator recruitment biochemical assay; P37231; 200,000 compounds, 0.41% hits; activation, % at 8 µM; AID 631; in the data active = activation above about 19%;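 also: 0% = DMSO and 100% = reference agonist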
PPARg SRC2 conf – confirmation of agonists of SRC-2 recruitment by human PPARgamma | shares compounds with PPARg SRC3 recr | biochemical SRC-2 recruitment by PPARgamma | activation, % at 8 µM | 790 compounds, 52% hits | AID 1297; in the data active = activation above about 22%;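 also: 0% = vehicle alone and 100% = reference agonist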
PPARg SRC1 ag – confirmation of agonists of SRC-1 recruitment by human PPARgamma; shares compounds with PPARg SRC3 recr; PPARgamma–SRC-1 coactivator recruitment biochemical assay; activation, % at 8 µM; 790 compounds, 43% hits; AID 1300; in the data active = activation above about 20%;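 also: 0% = vehicle wells and 100% = reference agonist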
PPARg SRC3 ag – human PPARgamma SRC-3 recruitment agonism, confirmation. biochemical PPARgamma-SRC-3 coactivator recruitment, agonist mode. activation, % at 8 µM. shares compounds with PPARg SRC3 recr. 790 compounds, 29% hits; in the data active = activation above about 24%;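 also: 0% = vehicle wells and 100% = reference agonist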
* marks the source's active call; other numbers are inactive results; x = no result given. Rule as the data show it, unless noted: active = TR-FRET ratio above about 2000; inactive = the rest.

SMILES	PPARg SRC3 recr	SRC1 TRFRET art	PPARg SRC-2 ag	SRC3 TRFRET art	TR-FRET SRC-2 ct	PPARg SRC1 recr	PPARg SRC2 conf	PPARg SRC1 ag	PPARg SRC3 ag
CC1=Nc2ccccc2N=C(NC(=O)c2ccccc2)C1c1ccccc1 (stereo not drawn)	4	1803	-1	1455	1483	2	x	x	x
O=c1c2cnn(-c3ccccc3)c2nc(-c2ccco2)n1-c1ccccc1	6	x	10	x	1611	-1	x	x	x
Cc1ccc(NC(=O)CCn2c(=S)oc3ccccc32)cc1	7	2071	12	1728	1795	22*	3	-1	1
COc1ccc(C2CC(c3ccccc3)=NN2C(=O)COC(=O)c2ccc(Cl)nc2)cc1 (stereo not drawn)	0	1893	2	1806	1555	13	x	x	x
COc1ccc(NC(=O)CSc2c3c(nc4cc(Cl)ccc24)CCCC3)cc1OC	6	1955	2	1721	1586	0	x	x	x
Cc1cc(NC(=O)CSc2nc3cc(Cl)ccc3s2)no1	19	x	3	x	1623	0	x	x	x
COc1ccccc1NC(=O)C1=C(C)NC(SCC(=O)c2ccccc2)=C(C#N)C1c1ccco1 (stereo not drawn)	20	x	16	x	2496*	18	x	x	x
COc1cc2c(cc1OC)CN(C(=S)NC(=O)c1ccccc1)CC2	3	2009	6	1759	1800	11	x	x	x
COc1ccc(Cc2nnc(NS(=O)(=O)c3ccc(Cl)cc3)s2)cc1OC	-3	1681	2	1490	1453	-10	x	x	x
Cc1c(Nc2scc(-c3ccccc3)[n+]2-c2ccccc2)c(=O)n(-c2ccccc2)n1C	-5	1586	-4	1624	1361	-2	x	x	x
c1csc(CNc2ccc3c(c2)OCCO3)c1	4	1796	12	1463	1372	-3	x	x	x
CCc1nc2cc3sc(CC)nc3cc2s1	0	1815	2	1878	1764	-1	x	x	x
CC1=NOC(=O)/C1=C\c1ccc(-c2ccccc2Br)o1	51*	4294*	118*	3608*	3893*	82*	79*	61*	58*
CCN(CC(=O)NC(C)(C)C)C(=O)CCl	-5	1623	-8	1477	1311	-6	x	x	x
COc1cccc(C2/C(=C(\O)c3ccc(OC)c(OC)c3)C(=O)C(=O)N2c2cc(C)on2)c1 (stereo not drawn)	28*	x	29*	x	1910	17	24*	17	15
CCCCNC(=O)CSc1nc(CCC)nc2ccccc12	31*	2029	6	1690	1519	31*	15	24*	14
COc1ccc(-c2nnc(Nc3ccc(S(=O)(=O)Nc4nccs4)cc3)c3ccccc23)cc1	47*	2204	18	1895	1729	55*	35*	25*	24*
c1ccc(-c2nc(-c3cccs3)[nH]c2-c2ccccc2)cc1	24	x	18	x	1842	25*	23*	16	15
Cc1cccc(CSc2nc(N)c(C#N)c(-c3cccs3)c2C#N)c1	20	x	23*	x	1646	7	14	8	8
O=C(CCn1c(=S)oc2ccccc21)Nc1ccc(F)cc1	2	1871	0	1616	1550	7	x	x	x
COCCNC(=O)CSc1cc(=O)n(C)c2cc(Cl)ccc12	40*	3701*	28*	2886*	2945*	62*	39*	26*	27*
CCCC(=O)N1N=C(c2ccccc2)CC1c1cn(C)c2ccccc12 (stereo not drawn)	5	1917	3	1691	1652	0	x	x	x
CCCC(=Nc1ccc(N)cc1)C1=C(O)C(C(=O)OC)C(C)(C)CC1=O (stereo not drawn)	27*	x	19	x	1541	9	3	1	2
COC(=O)c1c(Cl)c2n3ccccc3c(C)c(-c3ccccc3)c-2c1C(=O)OC	11	2328*	24*	2198*	2016*	18	1	3	3

Bioassay records (PubChem BioAssay)
